Inconclusive results are not listed. Activity calls are given as the source filed them. Unless noted, calls come from the whole dose curve; as a rule, active = well fitted curve in the direction sought with a large enough effect; inconclusive = small, poorly fitted or top-dose-only effect, or another doubt; inactive = no such curve, though single readings can be large; an effect the other way counts as inactive or inconclusive.

Results on ten molecules are retold here after PubChem BioAssay (NCATS).

Test [1] can be described thus: qHTS assay for measurement of the activity of small molecule inhibitors on Zika virus induced Caspase-3 activity in human astrocytoma cells (AID 1224859). The method, boiled down: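 Percent inhibition of virus-induced caspase-3/7 signal is calculated against uninfected and ZIKV-infected control cells. Cells are SNB-19, infected at 2 FFU/cell for 6 h after 1 h compound exposure.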
A general note: Quantitative high-throughput screening tests each substance at several concentrations.

Test [2] can be described thus: qHTS assay to identify small molecule inhibitors of chordoma cells - UCH-1 (AID 1259355). Note: nearly all actives have a fitted effect of over 55% in size. The method, boiled down: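 800 cells/well, overnight attach; compounds pinned at 15 concs, then auranofin/camptothecin/doxorubicin/rubitecan/topotecan combo added; 48hr 37 C, 5% CO2; CellTiter-Glo, 30min RT, luminescence.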
Test [3] is described as follows: qHTS assay to identify small molecule inhibitors of chordoma cells - UCH-2 (AID 1259356). Note: series mostly up to about 46 µM.
A short description of test [4]: NS1 protein of Zika virus - qHTS assay to identify small molecule inhibitors in human HEK 293 cells (AID 1347053). Note: series mostly up to about 46 µM; nearly all actives have a fitted effect of over 55% in size. The method, boiled down:
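Read-out is a two-antibody TR-FRET for ZIKV NS1, normalized between uninfected cells and infected cells. Compound added 1 h before MR766 infection at MOI 0.5; human HEK 293 cells incubated 24 h, 37 C.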

Test [5] is described as follows: qHTS of pediatric cancer cell lines to identify multiple opportunities for drug repurposing: Primary screen for TC32 cells (AID 1347089). Note: nearly all actives have a fitted effect of over 60% in size. A digest of the protocol: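 Luminescent CellTiter-Glo read-out of metabolically active TC32 cells after 48 h compound exposure. Primary: MIPE 11-point, 0.78 nM–46 µM; NPC 8-point, 0.59 nM–46 µM. Confirmatory: 11-point dilutions.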

Test [6] can be described thus: qHTS of pediatric cancer cell lines to identify multiple opportunities for drug repurposing: Primary screen for DAOY cells (AID 1347090). Note: series mostly up to about 46 µM; nearly all actives have a fitted effect of over 55% in size. The method, boiled down: (§1)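 Cell viability, CellTiter-Glo luminescence; 500-1,000 cells/well, 8- or 11-point titration, 48 h compound exposure at 37 degrees C, 5% CO2. Controls: DMSO neutral, bortezomib 2.3 µM final as positive.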

Test [7] is described as follows: qHTS of pediatric cancer cell lines to identify multiple opportunities for drug repurposing: Primary screen for SJ-GBM2 cells (AID 1347091). The method, boiled down: as §1
Test [8] in a line: qHTS of pediatric cancer cell lines to identify multiple opportunities for drug repurposing: Primary screen for A673 cells (AID 1347092). Note: nearly all actives have a fitted effect of over 45% in size. Note: potency is the fitted concentration of half-maximal effect. A digest of the protocol: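 A673 cells (500-1,000 cells/well in growth media) were pre-incubated 5 h at 37 degrees C, then exposed to compounds for 48 h. Viability was read as CellTiter-Glo luminescence; concentration-response curves came directly from the primary screen.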

Test [9] is described as follows: qHTS of pediatric cancer cell lines to identify multiple opportunities for drug repurposing: Primary screen for SK-N-MC cells (AID 1347093). Note: series mostly up to about 46 µM. The method, boiled down: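 Metabolically active cells were quantified by ATP-dependent luminescence (CellTiter-Glo, 15 min at room temperature) following 48 h treatment. Cells had been plated at 500-1,000 per well and settled for 5 h beforehand.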

Test [10] can be described thus: qHTS of pediatric cancer cell lines to identify multiple opportunities for drug repurposing: Primary screen for BT-37 cells (AID 1347094). Note: series mostly up to about 57 µM. A digest of the protocol:
(§2)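 Phenotypic viability qHTS, 48 h compound exposure, CellTiter-Glo luminescence read-out; multi-concentration dosing so that potency and efficacy derive directly from the primary screen's curves.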

A short description of test [11]: qHTS of pediatric cancer cell lines to identify multiple opportunities for drug repurposing: Primary screen for NB-EBc1 cells (AID 1347095). A digest of the protocol: as §2
Test [12] is described as follows: Natriuretic polypeptide receptor (hNpr1) antagonism - Pilot counterscreen GloSensor control cell line (AID 1347045; calls by dose curve; note: series mostly up to about 38 µM). The method, boiled down:
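Control counterscreen: luciferase cGMP-biosensor HEK293 cells (no Npr1) received compound for 30 min at room temperature after GloSensor substrate loading. Luminescence was measured before and 20 min after soluble guanylyl cyclase activation by 50 uM nitroprusside.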
Background: Counterscreens check selectivity or assay interference.

Test [13] has as its target Atrial natriuretic peptide receptor 1 (Homo sapiens) (UniProt P16066). The test can be described thus: Natriuretic polypeptide receptor (hNpr1) antagonism - Pilot screen (AID 1347049; calls by dose curve;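 note: HEK293 cells with hNpr1 and GloSensor cGMP luciferase stimulated by 0.1 nM hNppA; agonist-evoked cGMP luminescence read 20 min after hNppA addition; series mostly up to about 58 µM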). The method, boiled down:
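Receptor antagonism read as cGMP-dependent luminescence in hNpr1/pGS-40F HEK293 cells: pre-read after 30 min compound exposure, post-read 20 min after hNppA agonist at 0.1 nM final, all at room temperature, protected from light; A-71915 titration as control.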

Test [14] concerns the target Atrial natriuretic peptide receptor 2 (Homo sapiens) (UniProt P20594). The test can be described thus: Natriuretic polypeptide receptor (hNpr2) antagonism - Pilot subtype selectivity assay (AID 1347050; calls by dose curve). A digest of the protocol: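 Antagonist mode: compounds (LOPAC1280, seven 1:5 dilutions) added 30 min before 1 nM hNppC stimulation of hNpr2-HEK293 cGMP-sensor cells; luminescence read before and 20 min after agonist at ambient temperature.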

In test [15] the target is T1, Tyrosine-protein phosphatase non-receptor type substrate 1 (Homo sapiens) + Leukocyte surface antigen CD47 (Homo sapiens) (UniProt P78324+Q08722). The test can be described thus: CD47-SIRPalpha protein protein interaction - LANCE assay qHTS validation (AID 1347057; active = well fitted curve in the direction sought with a large enough effect in the signal ratio, with a control signal flat, not every such curve was filed as active; the % refers to the signal ratio; note: series mostly up to about 38 µM). The method, boiled down: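 Inhibition of soluble CD47/SIRPalpha ectodomain association by titrated compounds, measured as 665/615 nm time-resolved FRET ratio after sequential 30 min room-temperature incubations.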
T1 sequence (P78324 whole entry, looked up, the tested form may be a part): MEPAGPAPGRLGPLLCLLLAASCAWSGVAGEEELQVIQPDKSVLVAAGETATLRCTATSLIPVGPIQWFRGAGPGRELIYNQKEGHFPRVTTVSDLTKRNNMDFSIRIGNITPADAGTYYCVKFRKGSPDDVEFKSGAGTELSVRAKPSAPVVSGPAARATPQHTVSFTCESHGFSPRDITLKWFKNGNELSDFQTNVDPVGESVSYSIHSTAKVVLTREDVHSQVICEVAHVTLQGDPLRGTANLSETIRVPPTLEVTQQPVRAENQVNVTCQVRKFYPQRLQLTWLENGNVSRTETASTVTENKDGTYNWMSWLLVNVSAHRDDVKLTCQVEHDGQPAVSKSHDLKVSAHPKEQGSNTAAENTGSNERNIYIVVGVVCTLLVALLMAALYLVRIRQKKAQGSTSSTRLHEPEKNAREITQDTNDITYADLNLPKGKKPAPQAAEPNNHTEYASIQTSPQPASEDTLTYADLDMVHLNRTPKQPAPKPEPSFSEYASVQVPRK
T1 sequence (Q08722 whole entry, looked up, the tested form may be a part): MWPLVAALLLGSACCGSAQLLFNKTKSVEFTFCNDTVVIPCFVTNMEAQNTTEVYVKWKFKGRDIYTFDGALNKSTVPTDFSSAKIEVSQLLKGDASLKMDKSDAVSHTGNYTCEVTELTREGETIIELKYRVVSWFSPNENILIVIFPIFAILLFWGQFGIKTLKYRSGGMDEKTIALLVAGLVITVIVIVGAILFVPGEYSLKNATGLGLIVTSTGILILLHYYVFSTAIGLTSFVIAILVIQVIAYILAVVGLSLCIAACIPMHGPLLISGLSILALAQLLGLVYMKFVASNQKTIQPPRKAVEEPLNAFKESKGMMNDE

For test [16], the target named is T1, Tyrosine-protein phosphatase non-receptor type substrate 1 (Homo sapiens) + Leukocyte surface antigen CD47 (Homo sapiens). The test can be described thus: CD47-SIRPalpha protein protein interaction - HTRF assay qHTS validation (AID 1347058; active = well fitted curve in the direction sought with a large enough effect in the signal ratio, not every such curve was filed as active; the % refers to the signal ratio; note: series mostly up to about 38 µM). A digest of the protocol: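 Soluble extracellular domains (6His-CD47, Avi-tag-biotinylated SIRPalpha) in PBS pH 7.4 with 0.05% IGEPAL CA-630. Compounds were preincubated 30 min at RT with CD47 and anti-His-Eu, then SIRPalpha and SAV-XL665 were added. TR-FRET 665/615 ratio.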
On the technique in general: Time-resolved FRET reads energy transfer from a long-lived donor to a nearby acceptor.

The target is the same in test [17]. The test can be described thus: CD47-SIRPalpha protein protein interaction - Alpha assay qHTS validation (AID 1347059).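 Note: bead proximity luminescence from CD47 binding SIRPalpha after compound preincubation with SIRPalpha.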 A digest of the protocol: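 AlphaScreen signal between CD47-His (12.5 nM) and biotin-SIRPalpha (25 nM) soluble extracellular domains, bead-captured via Ni-NTA and streptavidin. Compounds, in 7-point titrations, met SIRPalpha 30 min before CD47; PBS pH 7.4 with 0.05% IGEPAL.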

Test [18] addresses Parathyroid hormone/parathyroid hormone-related peptide receptor (Homo sapiens) (UniProt Q03431). The test can be described thus: qHTS for PTHR1 Agonists: Optimization Screen against the NCGC LOPAC library (AID 1347079).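 Note: GloSensor cAMP luminescence in HEK-293 GP2 cells expressing human PTHR1 with IBMX.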 A digest of the protocol:
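HEK-293 GP2 cells, PTHR1 + GloSensor cAMP; 3000 cells/well, o/n. Luciferin + IBMX 0.5mM each (stock), 1 hr 37C. Cpd titration, 1 hr 37C. Lum after 15 min RT. Ctrl M-PTH(1-15) top 10uM.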

A short description of test [19]: P-glycoprotein substrates identified in KB-8-5-11 adenocarcinoma cell line, qHTS therapeutic library screen (AID 1346987). Note: series mostly up to about 44 µM; nearly all actives have a fitted effect of over 65% in size. A digest of the protocol:
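Compounds are pinned in dose-response onto KB-8-5-11 cells (500 cells/well, colchicine-free medium) and left 72 h at 37 degree C. CellTiter-Glo luminescence then yields AC50 values.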

Atrial natriuretic peptide receptor 2 (Homo sapiens), sequence (P20594 whole entry, looked up): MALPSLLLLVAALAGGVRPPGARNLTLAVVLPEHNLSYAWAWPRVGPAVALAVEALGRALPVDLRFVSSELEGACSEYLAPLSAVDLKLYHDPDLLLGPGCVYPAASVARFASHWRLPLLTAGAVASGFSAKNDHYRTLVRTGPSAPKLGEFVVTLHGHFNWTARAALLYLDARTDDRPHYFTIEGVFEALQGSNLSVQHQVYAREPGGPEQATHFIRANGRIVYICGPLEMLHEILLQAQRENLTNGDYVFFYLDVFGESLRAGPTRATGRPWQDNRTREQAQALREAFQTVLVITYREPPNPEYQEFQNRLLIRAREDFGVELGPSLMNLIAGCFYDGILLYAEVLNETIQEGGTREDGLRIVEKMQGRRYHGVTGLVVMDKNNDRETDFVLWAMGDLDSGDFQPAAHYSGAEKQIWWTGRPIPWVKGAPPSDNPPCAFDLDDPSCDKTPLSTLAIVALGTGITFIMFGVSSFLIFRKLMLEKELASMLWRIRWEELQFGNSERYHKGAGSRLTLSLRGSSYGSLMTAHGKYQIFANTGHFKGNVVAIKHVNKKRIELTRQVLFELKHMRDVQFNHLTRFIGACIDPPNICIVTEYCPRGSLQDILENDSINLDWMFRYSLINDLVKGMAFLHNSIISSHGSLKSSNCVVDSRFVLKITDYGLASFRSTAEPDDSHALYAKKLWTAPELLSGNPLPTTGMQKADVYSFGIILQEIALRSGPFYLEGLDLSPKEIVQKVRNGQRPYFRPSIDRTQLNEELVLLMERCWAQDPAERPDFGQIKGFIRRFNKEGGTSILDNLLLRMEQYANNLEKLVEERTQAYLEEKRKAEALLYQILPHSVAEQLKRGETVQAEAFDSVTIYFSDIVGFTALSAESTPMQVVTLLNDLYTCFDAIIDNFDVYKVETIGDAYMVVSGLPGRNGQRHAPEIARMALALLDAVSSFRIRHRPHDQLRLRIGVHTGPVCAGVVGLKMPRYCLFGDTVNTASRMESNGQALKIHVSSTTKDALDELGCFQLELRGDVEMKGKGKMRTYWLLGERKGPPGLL
Atrial natriuretic peptide receptor 1 (Homo sapiens), sequence (P16066 whole entry, looked up): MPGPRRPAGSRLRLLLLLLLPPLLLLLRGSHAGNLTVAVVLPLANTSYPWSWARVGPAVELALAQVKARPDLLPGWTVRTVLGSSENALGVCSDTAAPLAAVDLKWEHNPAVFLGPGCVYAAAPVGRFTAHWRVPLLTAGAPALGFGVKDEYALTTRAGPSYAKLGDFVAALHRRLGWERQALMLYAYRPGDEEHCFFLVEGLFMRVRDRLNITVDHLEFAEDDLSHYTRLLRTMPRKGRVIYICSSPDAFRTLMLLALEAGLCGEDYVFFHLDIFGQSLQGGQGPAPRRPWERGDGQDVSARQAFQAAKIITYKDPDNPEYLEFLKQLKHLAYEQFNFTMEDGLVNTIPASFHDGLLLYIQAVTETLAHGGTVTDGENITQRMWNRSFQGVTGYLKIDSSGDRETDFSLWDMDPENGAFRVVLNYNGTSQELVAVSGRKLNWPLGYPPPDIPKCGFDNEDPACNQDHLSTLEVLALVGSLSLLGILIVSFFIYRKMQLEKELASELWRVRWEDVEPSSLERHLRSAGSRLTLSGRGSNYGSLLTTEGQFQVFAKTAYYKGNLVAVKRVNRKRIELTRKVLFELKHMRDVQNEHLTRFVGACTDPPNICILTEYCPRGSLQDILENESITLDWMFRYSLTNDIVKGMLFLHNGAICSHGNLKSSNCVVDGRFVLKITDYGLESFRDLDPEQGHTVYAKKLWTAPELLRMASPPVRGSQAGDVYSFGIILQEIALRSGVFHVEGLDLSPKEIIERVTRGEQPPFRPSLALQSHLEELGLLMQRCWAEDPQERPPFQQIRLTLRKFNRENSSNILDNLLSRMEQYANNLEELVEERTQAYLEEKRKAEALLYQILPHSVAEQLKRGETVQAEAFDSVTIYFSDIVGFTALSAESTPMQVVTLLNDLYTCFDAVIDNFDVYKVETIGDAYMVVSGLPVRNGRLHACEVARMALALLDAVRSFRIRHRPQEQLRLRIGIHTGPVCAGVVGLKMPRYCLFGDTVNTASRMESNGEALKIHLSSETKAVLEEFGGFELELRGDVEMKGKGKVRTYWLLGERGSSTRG
Parathyroid hormone/parathyroid hormone-related peptide receptor (Homo sapiens), sequence (Q03431 whole entry, looked up): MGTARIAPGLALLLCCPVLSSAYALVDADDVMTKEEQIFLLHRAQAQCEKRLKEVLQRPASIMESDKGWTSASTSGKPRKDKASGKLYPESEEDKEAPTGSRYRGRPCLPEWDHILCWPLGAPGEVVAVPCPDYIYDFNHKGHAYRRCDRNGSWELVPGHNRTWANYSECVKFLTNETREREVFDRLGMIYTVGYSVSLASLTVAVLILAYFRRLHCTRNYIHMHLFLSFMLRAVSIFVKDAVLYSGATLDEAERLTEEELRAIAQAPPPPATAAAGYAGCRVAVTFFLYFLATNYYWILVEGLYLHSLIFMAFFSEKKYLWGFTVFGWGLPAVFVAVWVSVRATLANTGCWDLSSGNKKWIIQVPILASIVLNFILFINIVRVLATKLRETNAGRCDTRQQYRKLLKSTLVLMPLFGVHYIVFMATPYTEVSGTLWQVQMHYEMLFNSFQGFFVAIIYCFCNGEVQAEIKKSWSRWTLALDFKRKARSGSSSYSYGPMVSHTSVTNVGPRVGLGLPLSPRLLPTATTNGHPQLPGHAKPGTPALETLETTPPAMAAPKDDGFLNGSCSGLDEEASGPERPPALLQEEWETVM

As to `CC(C)Cc1ccc(CC(=O)O)cc1`, in [1], the call was inactive. The Potency result in test [2], in test [3], in test [4], in [5], in test [6] and in test [7] was “inactive” throughout. For the same molecule, the Potency result in test [8], in [9], in test [10] and in test [11] was “inactive” each time.

For `CN=C(N)NCCC[C@H](N)C(=O)O`, the call in [1], in [12], in test [13], in test [14], in test [15] and in test [16] was inactive. Also, the outcome in test [17] and in test [18] was inactive. Besides, the Potency entry in test [2], in [3] and in [4] was “inactive” each time.

`NS(=O)(=O)c1cc2c(cc1Cl)NC(CC1CCCC1)NS2(=O)=O` (stereo unspecified): the result in test [1] was inactive. In addition, the Potency result in test [2], in [3], in [4], in test [5], in test [6] and in [7] was “inactive” each time. Further, the Potency entry in [8], in [9], in test [10] and in [11] was “inactive” in each case.

As for `CCN1CCN(C(=O)N[C@@H](C(=O)N[C@@H]2C(=O)N3C(C(=O)O)=C(CSc4nnnn4C)CS[C@H]23)c2ccc(O)cc2)C(=O)C1=O`, in [1], the molecule was classed as inactive. The Potency entry in test [2], in test [3], in test [19], in test [4], in test [5] and in test [6] was “inactive” each time. Further, the Potency result in test [7], in test [10] and in test [11] was “inactive” in each case.

Turning to `C=C[C@H]1CN2CC[C@H]1C[C@@H]2[C@@H](O)c1ccnc2ccc(OC)cc12`, the molecule was classed as inactive in [1]. Further, the Potency entry in test [2], in [3], in [4], in [5], in [6] and in [7] was “inactive” throughout. Besides, the Potency result in test [8], in test [9], in test [10] and in [11] was “inactive” throughout.

As to `CC(C)NCC(O)c1ccc2ccccc2c1` (stereo unspecified), in [1], the call was inactive. Besides, the Potency entry in test [2], in test [3], in [4], in test [5], in [6] and in [7] was “inactive” in each case. For the same molecule, the Potency entry in [8], in [9], in test [10] and in [11] was “inactive” each time.

With `C[C@H]1[C@H]2CC[C@H]3[C@@H]4CC=C5C[C@@H](N(C)C)CC[C@]5(C)[C@H]4CC[C@]23CN1C`, the outcome in test [1] was inactive. Moreover, the Potency result in [2], in test [3], in test [19], in [4], in [5] and in test [6] was “inactive” in each case. Moreover, the Potency entry in [7] and in test [11] was “inactive” throughout.

`O=C(c1ccc(F)cc1)C1CCN(CCn2c(=S)[nH]c3ccccc3c2=O)CC1`: in [1], the outcome was inactive. Further, the Potency entry in [2], in test [3], in test [19], in [4], in [5] and in test [6] was “inactive” in each case. The Potency entry in [9] and in [11] was “inactive” each time. In test [8], the Potency is 16.8 µM (active).

Take `CCC1NC(=O)c2cc(S(N)(=O)=O)c(Cl)cc2N1` (stereo unspecified): the call in [1] was inactive. The Potency entry in test [2], in [3], in [4], in [5], in [6] and in [7] was “inactive” in each case. Also, the Potency result in test [8], in test [9], in test [10] and in [11] was “inactive” each time.

For the molecule `Nc1nc(-c2ccccc2)c(Br)c(=O)[nH]1`, the result in test [1] was inactive. The Potency entry in test [2], in test [3], in [19], in test [4], in [5] and in test [6] was “inactive” throughout. In addition, the Potency entry in test [8], in [9], in [10] and in test [11] was “inactive” each time.
